Data as given in PubChem BioAssay (NCATS).
Results filed as inconclusive are left out. Activity calls are given as the source filed them. Unless noted, calls come from the whole dose curve; as a rule, active = well fitted curve in the direction sought with a large enough effect; inconclusive = small, poorly fitted or top-dose-only effect, or another doubt; inactive = no such curve, though single readings can be large; an effect the other way counts as inactive or inconclusive.

Assays:
[1] = biological target: T1, Tyrosine-protein phosphatase non-receptor type substrate 1 (Homo sapiens) + Leukocyte surface antigen CD47 (Homo sapiens) (UniProt P78324+Q08722); test: CD47-SIRPalpha protein protein interaction - LANCE assay qHTS validation (AID 1347057; active = well fitted curve in the direction sought with a large enough effect in the signal ratio, with a control signal flat, not every such curve was filed as active; the % refers to the signal ratio; note: series mostly up to about 38 µM)
Method in brief: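 Inhibition of soluble CD47/SIRPalpha ectodomain association by titrated compounds, measured as 665/615 nm time-resolved FRET ratio after sequential 30 min room-temperature incubations.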

[2] = biological target: T1, Tyrosine-protein phosphatase non-receptor type substrate 1 (Homo sapiens) + Leukocyte surface antigen CD47 (Homo sapiens); test: CD47-SIRPalpha protein protein interaction - HTRF assay qHTS validation (AID 1347058; active = well fitted curve in the direction sought with a large enough effect in the signal ratio, not every such curve was filed as active; the % refers to the signal ratio; note: series mostly up to about 38 µM)
Method in brief: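 Soluble extracellular domains (6His-CD47, Avi-tag-biotinylated SIRPalpha) in PBS pH 7.4 with 0.05% IGEPAL CA-630. Compounds were preincubated 30 min at RT with CD47 and anti-His-Eu, then SIRPalpha and SAV-XL665 were added. TR-FRET 665/615 ratio.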

[3] = biological target: T1, Tyrosine-protein phosphatase non-receptor type substrate 1 (Homo sapiens) + Leukocyte surface antigen CD47 (Homo sapiens); test: CD47-SIRPalpha protein protein interaction - Alpha assay qHTS validation (AID 1347059);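 note: bead proximity luminescence from CD47 binding SIRPalpha after compound preincubation with SIRPalpha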
Method in brief: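 AlphaScreen signal between CD47-His (12.5 nM) and biotin-SIRPalpha (25 nM) soluble extracellular domains, bead-captured via Ni-NTA and streptavidin. Compounds, in 7-point titrations, met SIRPalpha 30 min before CD47; PBS pH 7.4 with 0.05% IGEPAL.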

[4] = biological target: Parathyroid hormone/parathyroid hormone-related peptide receptor (Homo sapiens) (UniProt Q03431); test: qHTS for PTHR1 Agonists: Optimization Screen against the NCGC LOPAC library (AID 1347079);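 note: GloSensor cAMP luminescence in HEK-293 GP2 cells expressing human PTHR1 with IBMX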
Method in brief: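 Signal increase flags agonism. GP2 cells, derived from HEK-293, express human PTHR1 and a GloSensor cAMP construct.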

[5] = qHTS of pediatric cancer cell lines to identify multiple opportunities for drug repurposing: Primary screen for TC32 cells (AID 1347089); note: nearly all actives have a fitted effect of over 60% in size
Method in brief: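 In the primary qHTS, MIPE compounds were tested at 11 concentrations (0.78 nM to 46 µM) and NPC compounds at 8 (0.59 nM to 46 µM) on TC32 cells for 48 h. CellTiter-Glo luminescence gave viability.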

[6] = qHTS of pediatric cancer cell lines to identify multiple opportunities for drug repurposing: Primary screen for DAOY cells (AID 1347090); note: series mostly up to about 46 µM; nearly all actives have a fitted effect of over 55% in size
Method in brief: (§1)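 Cell viability, CellTiter-Glo luminescence; 500-1,000 cells/well, 8- or 11-point titration, 48 h compound exposure at 37 degrees C, 5% CO2. Controls: DMSO neutral, bortezomib 2.3 µM final as positive.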

[7] = qHTS of pediatric cancer cell lines to identify multiple opportunities for drug repurposing: Primary screen for SJ-GBM2 cells (AID 1347091)
Method in brief: as §1

[8] = qHTS of pediatric cancer cell lines to identify multiple opportunities for drug repurposing: Primary screen for A673 cells (AID 1347092); note: nearly all actives have a fitted effect of over 45% in size
Method in brief: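 48 h compound exposure, A673, 500-1,000 cells/well, 37 degrees C/5% CO2. MIPE: 11-point, 0.78 nM-46 µM; NPC: 8-point, 0.59 nM-46 µM (final). Readout CellTiter-Glo luminescence after 15 min RT.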

[9] = qHTS of pediatric cancer cell lines to identify multiple opportunities for drug repurposing: Primary screen for SK-N-MC cells (AID 1347093); note: series mostly up to about 46 µM
Method in brief: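 Metabolically active cells were quantified by ATP-dependent luminescence (CellTiter-Glo, 15 min at room temperature) following 48 h treatment. Cells had been plated at 500-1,000 per well and settled for 5 h beforehand.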

[10] = qHTS of pediatric cancer cell lines to identify multiple opportunities for drug repurposing: Primary screen for BT-37 cells (AID 1347094); note: series mostly up to about 57 µM
Method in brief: (§2)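 Primary screen of approved and investigational compounds on cells in growth media at 37 degrees C, 5% CO2. MIPE set at 11-point and NPC set at 8-point dilutions; viability scored by ATP-based luminescence at 48 hours.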

[11] = qHTS of pediatric cancer cell lines to identify multiple opportunities for drug repurposing: Primary screen for NB-EBc1 cells (AID 1347095)
Method in brief: as §2

[12] = qHTS of pediatric cancer cell lines to identify multiple opportunities for drug repurposing: Primary screen for U-2 OS cells (AID 1347096); note: nearly all actives have a fitted effect of over 50% in size
Method in brief: (§3)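 Cells (500-1,000/well) rested 5 h, then received compounds for 48 h; metabolically active cells were measured by CellTiter-Glo luminescence. Final concentrations spanned up to 46 µM (MIPE, 11-point) or 0.59 nM-46 µM (NPC, 8-point) in primary screens, 11-point in follow-ups.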

[13] = qHTS of pediatric cancer cell lines to identify multiple opportunities for drug repurposing: Primary screen for Saos-2 cells (AID 1347097); note: nearly all actives have a fitted effect of over 40% in size
Method in brief: as §2

[14] = qHTS of pediatric cancer cell lines to identify multiple opportunities for drug repurposing: Primary screen for SK-N-SH cells (AID 1347098); note: nearly all actives have a fitted effect of over 65% in size
Method in brief: as §3

[15] = qHTS of pediatric cancer cell lines to identify multiple opportunities for drug repurposing: Primary screen for NB1643 cells (AID 1347099); note: nearly all actives have a fitted effect of over 50% in size
Method in brief: as §2

[16] = qHTS of pediatric cancer cell lines to identify multiple opportunities for drug repurposing: Primary screen for LAN-5 cells (AID 1347100)
Method in brief: as §3

[17] = qHTS of pediatric cancer cell lines to identify multiple opportunities for drug repurposing: Primary screen for BT-12 cells (AID 1347101); note: nearly all actives have a fitted effect of over 25% in size
Method in brief: as §3

[18] = qHTS of pediatric cancer cell lines to identify multiple opportunities for drug repurposing: Primary screen for Rh18 cells (AID 1347102); note: nearly all actives have a fitted effect of over 65% in size
Method in brief: as §3

[19] = qHTS of pediatric cancer cell lines to identify multiple opportunities for drug repurposing: Primary screen for RD cells (AID 1347104); note: nearly all actives have a fitted effect of over 55% in size
Method in brief: as §2

[20] = qHTS of pediatric cancer cell lines to identify multiple opportunities for drug repurposing: Primary screen for OHS-50 cells (AID 1347103); note: nearly all actives have a fitted effect of over 40% in size
Method in brief: as §3

Measured: Potency

T1 sequence (P78324 whole entry, looked up, the tested form may be a part): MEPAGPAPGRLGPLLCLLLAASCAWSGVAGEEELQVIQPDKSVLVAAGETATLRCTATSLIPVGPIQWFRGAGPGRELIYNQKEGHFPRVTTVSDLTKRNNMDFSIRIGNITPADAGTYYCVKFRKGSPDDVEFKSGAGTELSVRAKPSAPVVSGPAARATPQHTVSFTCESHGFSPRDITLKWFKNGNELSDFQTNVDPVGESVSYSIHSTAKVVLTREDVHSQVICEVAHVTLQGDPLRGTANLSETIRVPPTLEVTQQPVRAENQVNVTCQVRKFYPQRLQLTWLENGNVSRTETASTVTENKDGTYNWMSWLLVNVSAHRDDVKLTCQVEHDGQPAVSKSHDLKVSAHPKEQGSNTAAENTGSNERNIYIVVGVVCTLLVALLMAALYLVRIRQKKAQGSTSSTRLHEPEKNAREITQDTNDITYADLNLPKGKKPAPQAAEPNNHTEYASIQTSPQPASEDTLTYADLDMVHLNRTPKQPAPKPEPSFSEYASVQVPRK
T1 sequence (Q08722 whole entry, looked up, the tested form may be a part): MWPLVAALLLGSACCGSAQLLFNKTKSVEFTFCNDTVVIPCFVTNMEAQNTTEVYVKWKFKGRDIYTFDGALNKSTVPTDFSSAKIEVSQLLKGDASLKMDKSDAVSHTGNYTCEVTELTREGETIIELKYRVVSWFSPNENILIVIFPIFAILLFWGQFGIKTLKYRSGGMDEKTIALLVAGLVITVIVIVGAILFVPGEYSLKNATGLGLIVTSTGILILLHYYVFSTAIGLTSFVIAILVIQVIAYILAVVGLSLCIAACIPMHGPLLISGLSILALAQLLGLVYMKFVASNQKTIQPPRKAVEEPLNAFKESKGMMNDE
Sequence of Parathyroid hormone/parathyroid hormone-related peptide receptor (Homo sapiens) (Q03431 whole entry, looked up): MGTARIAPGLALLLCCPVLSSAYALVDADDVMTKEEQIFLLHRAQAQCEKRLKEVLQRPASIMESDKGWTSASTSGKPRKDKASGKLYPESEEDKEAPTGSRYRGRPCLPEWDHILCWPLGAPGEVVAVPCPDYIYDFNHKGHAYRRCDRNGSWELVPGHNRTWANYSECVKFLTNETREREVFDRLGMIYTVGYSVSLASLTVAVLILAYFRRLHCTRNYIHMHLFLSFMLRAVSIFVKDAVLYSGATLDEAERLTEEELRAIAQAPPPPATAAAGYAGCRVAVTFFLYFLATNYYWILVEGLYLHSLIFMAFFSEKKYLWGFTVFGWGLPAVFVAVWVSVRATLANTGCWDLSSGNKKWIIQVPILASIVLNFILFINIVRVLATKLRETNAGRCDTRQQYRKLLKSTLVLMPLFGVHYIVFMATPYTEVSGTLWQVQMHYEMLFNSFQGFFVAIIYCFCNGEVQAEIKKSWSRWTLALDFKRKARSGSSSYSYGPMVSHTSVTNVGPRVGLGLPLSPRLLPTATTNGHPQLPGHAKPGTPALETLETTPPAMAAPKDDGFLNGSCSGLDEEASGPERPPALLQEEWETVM

CN=C(N)NCCC[C@H](N)C(=O)O
inactive: [1] | [2] | [3] | [4]

NCCNc1cccc2ccccc12
inactive: [5] | [6] | [7] | [8] | [9] | [10] | [11] | [12] | [13] | [14] | [15] | [16] | [17] | [18] | [19]

COc1ccc2c(c1)c1c3n2CCN(C)C3=NCC1
inactive: [5] | [6] | [7] | [8] | [9] | [10] | [11] | [12] | [13] | [14] | [15] | [16] | [17] | [18] | [20] | [19]

CC(=O)O[C@]1(C(C)=O)CC[C@H]2[C@@H]3C=C(C)C4=CC(=O)CC[C@]4(C)[C@H]3CC[C@@]21C
inactive: [5] | [6] | [7] | [8] | [9] | [10] | [11] | [12] | [13] | [14] | [15] | [16] | [18] | [19]

CC(C)(C)NCC(O)COc1cccc2c1C[C@H](O)[C@H](O)C2 (stereo not given in full)
inactive: [5] | [6] | [7] | [8] | [9] | [10] | [11] | [12] | [14] | [15] | [16] | [18] | [20] | [19]

Cc1cc(NS(=O)(=O)c2ccc(N)cc2)nc(C)n1
inactive: [5] | [6] | [7] | [8] | [9] | [10] | [11] | [12] | [14] | [15] | [16] | [17] | [18] | [20] | [19]

Cc1ncc(CO)c(C=O)c1O
inactive: [5] | [6] | [7] | [8] | [9] | [10] | [11] | [12] | [13] | [14] | [16] | [17] | [18] | [20] | [19]

CC(C)(Cc1c[nH]c2ccccc12)NCC(O)COc1ccccc1C#N (stereo not given)
inactive: [5] | [6] | [7] | [8] | [9] | [10] | [11] | [12] | [13] | [15] | [16] | [18]

Nc1nc(N)c(-c2ccccc2)s1
inactive: [5] | [6] | [7] | [8] | [9] | [10] | [11] | [12] | [13] | [14] | [16] | [17] | [18] | [20] | [19]

CC(=O)Nc1ccc(OC(=O)c2ccccc2OC(C)=O)cc1
inactive: [5] | [6] | [7] | [8] | [9] | [10] | [11] | [12] | [14] | [15] | [16] | [17] | [18] | [20] | [19]

OC1C(O)C(O)C(O)C(O)C1O (stereo not given)
inactive: [5] | [6] | [7] | [8] | [9] | [10] | [11] | [12] | [14] | [15] | [16] | [17] | [18] | [20] | [19]

CCOC(=O)c1ccc(N)cc1
inactive: [5] | [6] | [7] | [8] | [9] | [10] | [11] | [12] | [14] | [15] | [16] | [17] | [18]

CN(C)CCOC(=O)C(c1ccccc1)C1(O)CCCC1 (stereo not given)
inactive: [5] | [6] | [7] | [8] | [9] | [10] | [11] | [12] | [14] | [15] | [16] | [17] | [18] | [20] | [19]

CCNC(=O)/C=C/c1cccc(Br)c1
inactive: [5] | [6] | [7] | [8] | [9] | [10] | [11] | [12] | [14] | [15] | [16] | [18] | [19]

O=C(O)P(=O)(O)O
inactive: [5] | [6] | [7] | [8] | [9] | [10] | [11] | [12] | [13] | [14] | [16] | [17] | [18] | [19]

CCN1CCCC(OC(=O)C(c2ccccc2)c2ccccc2)C1 (stereo not given)
inactive: [5] | [6] | [7] | [8] | [9] | [10] | [11] | [12] | [13] | [15] | [16] | [17] | [18] | [20] | [19]

CC(O)Cn1cnc2c1c(=O)n(C)c(=O)n2C (stereo not given)
inactive: [5] | [6] | [7] | [8] | [9] | [10] | [11] | [12] | [14] | [15] | [16] | [17] | [18] | [20] | [19]
